Assay outcomes (PubChem)
Hits are enriched below; roughly 4.6% of the tested compounds scored in any of these assays.
Tau fluor cs: counter-screen for tau fibril formation inhibitors. tau K18 P301L Alexa594 fluorescence, heparin fibrillization. Potency, µM (doses to about 57.7 µM), for inactives: at the top dose activity change, negative = decrease. 0.93% of 280,000 active; also: potency is read from the fitted curve at half-maximal effect; nearly all actives have a fitted effect of over 55% in size
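Human tau K18 P301L (15 uM unlabeled, 0.24 uM Alexa 594-labeled) in 100 mM sodium acetate pH 7 with 20 uM heparin, 6 hr at 37 C. ThT 30 uM added, 1 hr ambient; Alexa 594 FP and total fluorescence read at 555/632 nm.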
Tau ThT inhib: inhibitors of human tau fibril formation, thioflavin T binding | P10636 | recombinant tau K18 P301L, heparin-induced fibrillization, ThT fluorescence | Potency, µM (doses to about 57.4 µM), without a hit: at the highest dose activity, negative = inhibition, usual class: inhibitors | 2.1% of 270,000 active | AID 1460; also: potency is read from the fitted curve at half-maximal effect; nearly all actives have a fitted effect of over 55% in size
Target sequence (P10636 561-689 P618L limits assumed): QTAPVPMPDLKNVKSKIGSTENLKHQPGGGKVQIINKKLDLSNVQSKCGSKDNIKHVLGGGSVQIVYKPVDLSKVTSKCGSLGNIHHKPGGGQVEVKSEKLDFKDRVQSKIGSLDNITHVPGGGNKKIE
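Using a mix of unlabeled (15 uM) and Alexa 594-labeled (0.24 uM) tau K18 P301L, heparin-triggered fibrillization over 6 hr at 37 C was scored by ThT fluorescence.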
TexasRed fluor: alters Texas Red total fluorescence, flagging assay interference; AID 1479; TRb/SRC2 Texas Red total fluorescence interference; 0.29% of 280,000 active; Potency, µM (series often up to 106 µM), for inactives: at the highest dose fluorescence change, negative = quenching; active = well fitted curve in either direction with a large enough effect; inconclusive = small, poorly fitted or top-dose-only effect; also: potency is read from the fitted curve at half-maximal effect
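Human TRb ligand-binding domain at 0.6 uM with 20 nM Texas Red SRC2 peptide in Tris buffer containing 1 uM T3 and 5% DMSO, incubated with compound 5 h at ambient temperature. Total fluorescence (555/632 nm) calculated as parallel + 2 × perpendicular.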
PNC assembly inh: blocks assembly of the perinucleolar compartment; PC3M PTB-GFP, PNC prevalence imaging, 16 h; hits give low values; 3.1% of 140,000 active; activity change (PNC), negative = inhibition, % at 10 µM;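 active = readout at or below -70, meaning at least 70% loss of cells showing the perinucleolar compartment, a nuclear body marking cancer cells; inconclusive = readout between -30 and a set limit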;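 also: plate controls were DMSO wells for no effect and camptothecin positive control wells for full effect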
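Compounds are pinned in duplicate onto adhered PC3M cells stably expressing GFP-tagged PTB and incubated 16 h at 37 C. Cells are then fixed, nuclei stained with Hoechst, and PNC-positive cells counted.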
TRb SRC2 PPI: TRbeta-SRC2 interaction inhibition; TRbeta-SRC2 peptide binding, fluorescence polarization; receptor liganded with 1 µM T3; P10828; 0.065% of 280,000 active; Potency, µM (doses to about 106 µM), without a hit: at the top dose activity change, negative = inhibition, most hits filed as inhibitors;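 also: potency is read from the fitted curve at half-maximal effect; plate controls were bound peptide for no effect and peptide without receptor for full effect; nearly all actives have a fitted effect of over 50% in size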
Target sequence (P10828 whole entry, looked up): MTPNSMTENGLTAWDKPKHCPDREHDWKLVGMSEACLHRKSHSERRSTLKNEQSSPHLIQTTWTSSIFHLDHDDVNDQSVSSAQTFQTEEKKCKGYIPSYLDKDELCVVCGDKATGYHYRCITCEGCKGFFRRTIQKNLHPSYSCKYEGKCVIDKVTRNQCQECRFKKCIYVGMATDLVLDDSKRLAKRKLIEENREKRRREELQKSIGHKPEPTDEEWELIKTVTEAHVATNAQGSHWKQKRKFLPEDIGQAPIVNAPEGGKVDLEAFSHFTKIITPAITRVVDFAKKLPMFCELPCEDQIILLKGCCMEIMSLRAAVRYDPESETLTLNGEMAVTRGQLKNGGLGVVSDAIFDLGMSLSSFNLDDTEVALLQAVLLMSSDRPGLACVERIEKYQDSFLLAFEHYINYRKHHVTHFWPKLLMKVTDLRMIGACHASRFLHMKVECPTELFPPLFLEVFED
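Human TRb LBD (0.6 uM) plus Texas Red-labeled SRC2 peptide (20 nM), 1uM T3, 5% DMSO, 5 hr at ambient temperature. Decreased polarization (555/632 nm) flags inhibition; data normalized to free and bound peptide controls.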
Tau fibril FP: blocks human tau fibril formation measured by polarization | AID 1468 | 0.39% of 280,000 active | K18 P301L tau heparin fibrillization, Alexa594 FP, 6 h | P10636 | Potency, µM (series often up to 57.7 µM), for inactives: at the top dose activity, negative = inhibition, hits mostly inhibitors; also: potency is read from the fitted curve at half-maximal effect; nearly all actives have a fitted effect of over 55% in size
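Recombinant K18 P301L […], labeled with Alexa 594 at 0.24 uM over 15 uM unlabeled; heparin inducer 20 uM final; 37 C, 6 hr; FP endpoint.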
Numbers without * were called inactive; ? = inconclusive; . = no result given; ! = not confirmed by another sample; [ ] = remark or other dose. Unless noted, calls follow the shape of the dose curve; as a rule, active = well fitted curve in the direction sought with a large enough effect; inconclusive = small, poorly fitted or top-dose-only effect, or another doubt; inactive = no such curve, though single readings can be large; an effect the other way counts as inactive or inconclusive. Unless noted, % is scaled to controls: 0 for no effect and ±100 for the full control effect.

SMILES	Tau fluor cs	Tau ThT inhib	TexasRed fluor	PNC assembly inh	TRb SRC2 PPI	Tau fibril FP
CCN(CC)C(=O)c1ccc(N2C(=O)C3CC=C(Cl)CC3C2=O)cc1 (centres undefined)	-2%	-1%	1%	-86*	-2%	3%
N#CC1=C(N)Oc2c(c(=O)oc3ccccc23)C1c1ccc([N+](=O)[O-])o1 (centres undefined)	-27%	10µM*	4%	.	0%	?
CN1C[C@H](C(=O)N[C@]2(C)O[C@@]3(O)C4CCCN4C(=O)[C@H](Cc4ccccc4)N3C2=O)C[C@@H]2c3cccc4[nH]cc(c34)C[C@H]21 (some centres undefined)	13µM*[quencher]	?	-7%	.	0%	4%
O=C(Cc1ccccc1)Oc1ccc(N2C(=O)C3CCCCC3C2=O)cc1 (centres undefined)	3%	4%	-4%	4	-5%	-1%
CC(C)(C)c1cc(C=C(C#N)C#N)cc(C(C)(C)C)c1O	?	16µM*	-1%	.	-6%	?
O=C1C(Cl)=C(Cl)C(=O)C(Cl)=C1Cl	14µM*[quencher]	1.4µM*	-10%	.	-3%	1.4µM*
COCCOC(=O)C1=C(C)OC(N)=C(C(=O)OC)C12C(=O)Nc1ccccc12 (centres undefined)	-21%	40µM*	0%	21	6%	?
O=C(NC1(C(F)(F)F)Oc2ccccc2O1)N1CCC2(CC1)OCCO2	-8%	?	1%	-119*	4%	8%
CC(=O)N1CN(C(C)=O)CN(C(C)=O)C1	1%	2%	2%	.	0%	0%
CCC(=O)N1N=C2C3CCN(CC3)C2C1c1ccccc1 (centres undefined)	4%	0%	-3%	-11	-12%	3%
Cn1c(=O)cc(SCC(=O)N2CCC3(CC2)OCCO3)c2ccccc21	-18%	-14%	-2%	-27	3%	1%
COc1ccc(CCNCc2ccncc2)cc1OC	-2%	-2%	-8%	34	-4%	1%
Cc1[nH]n(-c2ccccc2)c(=O)c1C(c1ccc([N+](=O)[O-])cc1)c1c(C)[nH]n(-c2ccccc2)c1=O	-9%	-7%	0.35µM*[quencher]	-2	0%[53 µM]	2%
Cc1cc2c(C(C)C)c(O)c(O)c(C=O)c2c(O)c1-c1c(C)cc2c(C(C)C)c(O)c(O)c(C=O)c2c1O	16µM*[quencher]	28µM*	25µM*![quencher]	?	?	35µM*
C[C@]1(C(=O)O)CCC[C@]2(C)c3cc(O)ccc3CC[C@@H]12	-3%	-7%	0%	.	-3%	1%
O=c1[nH]c(=O)n(-c2cccc3ccccc23)c(O)c1C=NCCCn1ccnc1	-6%	-16%	0%	23	2%	-2%
COc1ccc(C(C)=O)cc1CC(C(=O)c1ccc(F)cc1)N(C)C (centres undefined)	4%	8%	8%	-93*	25%	10%
COP(=O)(OC)C(NS(=O)(=O)c1ccccc1)C(Cl)(Cl)Cl (centres undefined)	2%	0%	0%	.	-1%	-5%
O=C1NC(=S)N(c2ccccc2F)C(=O)/C1=C\c1cccs1	5%	?	16%	18	?	11%
CCN1CCN(c2ccc(N)cc2C)CC1	-13%	?	-2%	.	-3%	-3%
Cc1ccc(NC(=O)Cn2cc(C(=O)c3ccccc3)c3ccccc32)cc1	?	5%	0.025µM*[quencher]	.	-15%	-19%
O=c1[nH]c(=S)[nH]c(O)c1N=Nc1ccc2c(c1)OCCO2	-18%	2.2µM*	-6%	.	-1%	-13%
CC(C)[C@@]1(NC(=O)[C@@H]2C[C@H]3c4cccc5[nH]cc(c45)C[C@@H]3N(C)C2)O[C@]2(O)[C@H]3CCCN3C(=O)[C@H](Cc3ccccc3)N2C1=O	.	.	-15%[53 µM]	.	-2%[53 µM]	.
O=C(N=Nc1c(O)[nH]c(=O)[nH]c1=O)C1COc2ccccc2O1 (centres undefined)	-11%	28µM*	0%	.	5%	?
N#CC(C#N)=Cc1ccc(O)c(O)c1	11%	14µM*!	-3%	.	6%	?
SMILES	Tau fluor cs	Tau ThT inhib	TexasRed fluor	PNC assembly inh	TRb SRC2 PPI	Tau fibril FP
CCC(C)NC(=O)c1c(N)n(CC2CCCO2)c2nc3ccccc3nc12 (centres undefined)	?	?	0%	8	?	-15%
CC(C)c1cc2c(c(O)c1O)[C@@]1(C(=O)O)CCCC(C)(C)[C@@H]1CC2	?	14µM*	-1%	.	-5%	?
Cc1ccccc1N1C(=O)NC(=O)/C(=C\c2cc(Br)c(N3CCOCC3)o2)C1=O	-19%	16µM*	25%	-20	2%	?
c1ccc(C2CC2)c(OCC2=NCCN2)c1	-1%	1%	45µM*![fluorescent]	.	?	6%
COc1cc(CC2(CCc3ccncc3)C(=O)NC(=O)NC2=O)cc(OC)c1OC	-6%	-9%	3%	.	-3%	-17%
O=C(O)CCn1cc(C=C2C(=O)NC(=O)NC2=O)c(-c2ccc(Br)cc2)n1	-5%	?	-11%	-8	-25%	-5%
CN1C(=O)C(Cc2cccc3ccccc23)C(=O)N(C)C1=O	-20%	25µM*	3%	6	-10%	?
N#CC(=Cc1ccc(O)c(O)c1)C(N)=S	-22%	?	-8%	.	0%	?
CCCCn1cnc2cc(NCc3cccc(OC)c3O)ccc21	-26%	?	-7%	12	-3%	4%
ClC1=C(Cl)C(Cl)=C(Cl)C1=C/C=C/c1ccccc1	14µM*[quencher]	11µM*	-19%	.	8%	?
O=C(CN1CCCCC1)c1cccc(Br)c1	-6%	-14%	-1%	-12	-6%	5%
Cn1ncnc2c(=O)n(C)c(=O)nc1-2	-11%	11µM*	-3%	?	?	?
Cc1ccc2oc(-c3ccc(Cl)cc3)c(O)c(=O)c2c1	-20%	?	-20%	.	-1%	-6%
CC(C)[C@]1(NC(=O)[C@@H]2C=C3c4cccc5[nH]cc(c45)C[C@H]3N(C)C2)O[C@@]2(O)C3CCCN3C(=O)[C@H](Cc3ccccc3)N2C1=O (some centres undefined)	-29%	?	13%	.	-1%	-12%
CCn1cc(C(=O)c2cccs2)c2ccccc21	-18%	-17%	-1%	19	-10%	-6%
CCCCN(Cc1ccccc1)C1CCN(CCc2ccccc2)CC1	4%	-3%	0%	110	14%	-2%
COC(=O)NC(=C(Cl)Cl)P(=O)(c1ccccc1)c1ccccc1	-6%[11.6 µM]	.	-2%	.	-5%	-7%[11.6 µM]
Oc1cc(O)c2c(c1)OC(c1cc(O)c(O)c(O)c1)C(O)C2 (centres undefined)	?	25µM*	-12%	.	1%	?
